GPR151 activ – activators of human GPR151, primary screen, cell-based, PathHunter beta-arrestin, luminescence; G-protein coupled receptor 151 (Homo sapiens), Q8TDV0; PathHunter beta-arrestin GPR151 cells; activation, % at 11.2 µM; 650,000 tested, 1% active; in the data active = activation above about 4.9%
Target sequence (Q8TDV0 whole entry, looked up): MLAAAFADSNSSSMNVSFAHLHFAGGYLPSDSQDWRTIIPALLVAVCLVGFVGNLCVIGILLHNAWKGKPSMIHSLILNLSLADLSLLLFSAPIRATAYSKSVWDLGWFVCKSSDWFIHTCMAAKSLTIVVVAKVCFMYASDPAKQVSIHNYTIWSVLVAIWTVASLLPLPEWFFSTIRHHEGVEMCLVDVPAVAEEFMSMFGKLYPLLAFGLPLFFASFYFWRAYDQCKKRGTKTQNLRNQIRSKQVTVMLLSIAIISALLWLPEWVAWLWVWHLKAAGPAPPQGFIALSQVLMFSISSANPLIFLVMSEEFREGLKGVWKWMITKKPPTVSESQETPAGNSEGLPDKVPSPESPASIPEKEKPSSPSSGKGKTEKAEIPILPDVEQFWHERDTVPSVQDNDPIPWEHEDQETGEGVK
TEAD-YAP block – TEAD-YAP interaction inhibition, primary screen, TEAD-YAP interaction inhibitor project, luminescence, HEK-TIYL cells; TEAD-Gal4/YAP UAS-luciferase luminescence; inhibition, % at 9.12 µM; 640,000 tested, 1.4% active; in the data active = inhibition above about 32%
MITF primary – MITF inhibitors, primary screen, biochemical, AlphaScreen, human | 650,000 tested, 0.91% active | Microphthalmia-associated transcription factor (Homo sapiens), O75030 | AlphaScreen MITF homodimerization, bead proximity signal | inhibition, % at 2.6 µM | AID 1259374, 2018; in the data active = inhibition above about 50%
FBW7 act – FBW7 E3 ligase activators, primary screen, biochemical, AlphaScreen, human. 650,000 tested, 0.13% active. AlphaScreen FBW7–phospho-cyclin E peptide binding, activator screen. normalized activity (activation), % at 26.1 µM. F-box/WD repeat-containing protein 7 (Homo sapiens), Q969H0; in the data active = normalized activity above about 1.9%;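 also: purified mutant Fbw7 with reduced substrate affinity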
A number is an active result; - = inactive. The list is not random: actives were taken first. Their share in the collection is about 3.5%.

SMILES	GPR151 activ	TEAD-YAP block	MITF primary	FBW7 act
CC(C)n1c(NCc2cccnc2)nc2c(Nc3ccccc3)ncnc21	-	53	-	-
COc1ccc(CCNc2ncnc3sc(C)cc23)cc1OC	-	61	-	-
Cc1ccc(N/C(=N/S(=O)(=O)c2ccccc2)c2ccccc2)cc1	-	43.7	-	-
COc1cc(Nc2cc(N3CCN(C(=O)c4ccco4)CC3)c3noc4c3c2C(=O)c2ccccc2-4)cc(OC)c1OC	-	40.0	-	-
CCC(=O)NC(c1ccccc1Cl)c1cc([N+](=O)[O-])c2cccnc2c1O (stereo not given)	-	-	72	-
CCN1C(=O)S/C(=C/c2cc(C)n(-c3ccc(O)cc3)c2C)C1=O	-	80.0	-	-
COc1ccc(OC)c(CN2CCN(C(=O)c3cccc4ccccc34)CC2)c1	-	-	-	-
c1ccc(Nc2ncn(-c3ccnc(Nc4ccc(N5CCOCC5)cc4)c3)n2)cc1	-	37	-	-
N#Cc1cc2cc3c(cc2nc1SCC(=O)Nc1ccccc1F)OCCO3	-	53.5	-	-
COc1ccc(C(=O)Nn2c(SCC(=O)Nc3ccc(C)c(Cl)c3)nc3ccccc3c2=O)cc1	-	75.3	-	-
Cc1cccc(Nc2cc(N3CCCCC3)c3noc4c3c2C(=O)c2ccccc2-4)c1	-	-	51.9	-
COc1cccc(CNC(=O)c2cc(-c3ccncc3)nc3ccccc23)c1	-	-	-	-
O=C(/C=C/c1ccccc1)N1CCCCCC1	-	-	-	-
COc1cccc(N2CC(O)=C(c3nc4ccccc4[nH]3)C2=N)c1	-	36.9	-	-
Cc1ccc(C)n1-c1ccc(C(=O)O)c(C(=O)O)c1	-	-	-	-
CCOC(=O)c1ccc2c(=O)n(Cc3ccccc3)c(SCC(=O)c3ccccc3)nc2c1	-	-	-	-
CC(=O)N1c2ccccc2C2(O)N=C(Nc3ccccn3)SC12 (stereo not given)	-	-	-	-
CCCNc1nc(N2CCCC2CO)nc2c1ncn2-c1ccsc1 (stereo not given)	-	37	-	-
O=C(CSc1nnnn1C1CCCC1)N1CCOCC1	-	-	-	-
CCc1cc2c(NCCc3ccccc3)ncnc2s1	-	36	-	-
CC(C)(C)c1ccc(O)c(/C=N/NC(=O)c2ccc3c(c2)OCCO3)c1	-	44.8	-	-
COc1cc(C(=O)/C=C/Nc2ccc(O)cc2C)cc(OC)c1OC	-	-	-	-
COc1cccc(NC(=O)C(=O)NCc2cccnc2)c1	-	-	-	-
COc1cccc(/C=N/NC(=O)c2cccc(NC(=O)c3ccccc3F)c2)c1O	-	63.9	-	-
CCOC(=O)c1c(NC(=O)c2cc(-c3ccccc3Cl)nc3ccccc23)sc2c1CCCCCC2	-	-	-	-
SMILES	GPR151 activ	TEAD-YAP block	MITF primary	FBW7 act
CN(C)/C=N/C1=C(C#N)C(c2ccc3c(c2)OCO3)c2ccc3ccccc3c2O1 (stereo not given)	-	45	-	-
Cc1cccc(CNC(=O)CN(C)c2nnc(N3CCCC3=O)s2)c1	-	-	-	-
CN1CCN(C(=O)/C=C/c2cccs2)CC1	-	-	-	-
COc1ccc(N=Cc2c(O)n(-c3ccc(OC)cc3)c(=O)c3ccccc23)cc1	-	-	-	-
O=C(Cn1c(=O)n(-c2cccc(C(F)(F)F)c2)c(=O)c2sccc21)NCc1ccco1	-	-	-	-
CC(C)n1cnc2c(Nc3ccc4c(c3)OCO4)nc(Nc3cnccn3)nc21	-	-	-	12.3
CC1CCN(Cc2cc(Cn3ccnc3)c3cccnc3c2O)CC1	-	39.4	109.9	-
CC1=C(C#N)C(c2cccc3ccccc23)C2=C(CC(C)(C)CC2=O)N1 (stereo not given)	-	-	-	-
COc1ccc(OCCCNCCO)cc1	-	41	-	-
CCOC(=O)c1ccc(SCC2CCCO2)c([N+](=O)[O-])c1 (stereo not given)	-	-	-	-
COC(=O)[C@@H](NC(=O)CCC1(Cc2ccccc2)CCC(=O)N1)c1ccccc1 (stereo not given in full)	-	-	-	-
c1cncc(CNc2ccn3ncc(-c4cccc5ccccc45)c3n2)c1	-	-	-	-
Cc1cccc(NC(c2ccccn2)c2ccc3ccc(C)nc3c2O)n1 (stereo not given)	-	49	-	-
CCc1c(C)sc(NC(=S)N2CCN(c3ncccn3)CC2)c1C(=O)OC	-	-	-	-
CCOc1cc2oc(=O)cc(CC)c2cc1Cl	-	-	-	-
COc1cccc(/C=N/NC(=O)c2cc(Br)ccc2OC(C)C)c1O	-	78.5	-	-
CCc1cc2c(=O)c(-c3ccc4c(c3)OCCO4)coc2cc1OCC(=O)O	-	87	-	-
COc1ccc(C2/C(=C(\O)c3ccc(Cl)cc3)C(=O)C(=O)N2c2nc3ccccc3s2)c(OC)c1 (stereo not given)	-	41	-	-
CCOc1ccccc1C1C=C(c2ccc(OC)cc2)Nc2ncnn21 (stereo not given)	-	56	-	-
COc1cccc(CN2CCc3ccccc3C2)c1	-	-	-	-
COCCN(CCOC)C(=O)COC(=O)c1ccc(Cl)c(N)c1	-	-	-	-
O=c1cc(CN2CCN(Cc3ccc4c(c3)OCO4)CC2)c2cc(O)c(O)cc2o1	-	-	90.5	-
O=S1(=O)C=C(Sc2nc3ccccc3s2)c2ccccc21	-	61	-	-
O=C(O)CCC(C(=O)O)N1C(=O)/C(=C/c2ccccc2)SC1=S (stereo not given)	-	-	-	-
O=Cc1ccccc1OCc1ccc2c(c1)OCO2	-	-	-	-
SMILES	GPR151 activ	TEAD-YAP block	MITF primary	FBW7 act
COc1ccc(CN2CCN(C(=O)c3ccc(S(=O)(=O)c4ccc(F)cc4)c([N+](=O)[O-])c3)CC2)c(OC)c1OC	-	43	-	-
O=C(Nc1ccc2c(c1)oc1ccccc12)c1cc([N+](=O)[O-])ccc1Br	-	32.9	-	-
COc1ccc(CNS(=O)(=O)c2ccc3[nH]cc(C(=O)O)c(=O)c3c2)cc1	-	-	-	-
COc1cc(C2Nc3ccc4ncccc4c3C3=C2C(=O)CCC3)ccc1OC(C)=O (stereo not given)	-	52	-	-
Cc1ccc(-c2ccc(CN3CCN(C)C(CCO)C3)cc2)o1 (stereo not given)	-	-	-	-
c1ccc(CNc2nc(Nc3cnccn3)nc3c2ncn3-c2ccsc2)cc1	-	-	-	-
O=C(NC1CC1)c1ccc(-c2nc(NCCCN3CCCC3=O)c3ncn(-c4ccsc4)c3n2)cc1	-	42	-	-
O=C1CCCN1CCCNc1nc(-c2cccs2)nc2c1ncn2-c1ccsc1	-	55	-	-
CC(=O)Nc1ccc(Nc2nc(N3CCN(c4ccccn4)CC3)ncc2C)cc1	-	49	-	-
CCc1cc2c(=O)c(-c3ccc4c(c3)OCO4)coc2cc1OC(C)=O	-	-	-	-
COCCN1CCN(Cc2nc(-c3ccccn3)no2)CC1	-	-	-	-
